In PubChem BioAssay AID1347420 (Sanford-Burnham Center for Chemical Genomics, 2020):
Several values for one entry are separate records, joined by “and”; a condition that tells them apart may be missing. Equal entries are not always repeated. The whole screen tested about 1,300 compounds, of which about 980 (75%) were called active. Roughly 4% stayed inconclusive and do not appear here. The list shows a part of the results.

What follows are compounds tested against Sulfhydryl oxidase 1 (Homo sapiens) (UniProt O00391) (assay: QSOX1 enzyme inhibitors, primary screen, biochemical, HyperBlu H2O2 luminescence, HTS (AID 1347420; also: values above 100% were filed as inconclusive)). Conditions: recombinant QSOX1, HyperBlu H2O2 luminescence; at 12.5 µM; stronger effect = higher value; active = any value above zero.
Sulfhydryl oxidase 1 (Homo sapiens), sequence (O00391 whole entry, looked up): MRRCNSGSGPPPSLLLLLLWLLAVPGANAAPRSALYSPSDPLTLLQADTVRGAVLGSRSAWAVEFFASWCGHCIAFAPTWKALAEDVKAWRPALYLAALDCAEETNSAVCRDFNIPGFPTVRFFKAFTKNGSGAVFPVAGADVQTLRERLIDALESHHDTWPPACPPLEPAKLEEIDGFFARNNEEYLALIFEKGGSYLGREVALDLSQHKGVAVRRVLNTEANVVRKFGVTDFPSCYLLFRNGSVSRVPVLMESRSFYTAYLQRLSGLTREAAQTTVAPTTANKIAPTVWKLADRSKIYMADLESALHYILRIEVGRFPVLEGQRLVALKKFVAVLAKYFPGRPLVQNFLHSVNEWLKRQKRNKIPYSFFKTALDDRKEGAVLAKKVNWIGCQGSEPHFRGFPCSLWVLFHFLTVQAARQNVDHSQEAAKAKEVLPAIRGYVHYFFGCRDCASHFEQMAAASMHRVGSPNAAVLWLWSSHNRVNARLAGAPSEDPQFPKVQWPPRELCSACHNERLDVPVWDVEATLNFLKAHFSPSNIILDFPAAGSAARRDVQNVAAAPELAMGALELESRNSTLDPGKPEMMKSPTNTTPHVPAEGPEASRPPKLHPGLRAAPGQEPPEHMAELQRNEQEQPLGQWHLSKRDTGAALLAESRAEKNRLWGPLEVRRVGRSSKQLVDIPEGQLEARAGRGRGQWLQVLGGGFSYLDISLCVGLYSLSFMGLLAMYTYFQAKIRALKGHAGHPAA

Compound | inhibition
Nc1nc2c(ncn2[C@@H]2O[C@H](CO)[C@@H](O)[C@@H]2O)c(=O)[nH]1 | 7.5% (active)
NC(Cc1cccc(-c2ccccc2CP(=O)(O)O)c1)C(=O)O (stereo not drawn) | 5.3% (active)
CC1=C(/C=C/C(C)=C/C=C/C(C)=C/C(=O)Nc2ccc(O)cc2)C(C)(C)CCC1 | 29.7% (active)
COc1cc(C(O)CO)ccc1OS(=O)(=O)O (stereo not drawn) | 2.7% (active)
COc1ccc(CCN(C)CCCC(C#N)(c2ccc(OC)c(OC)c2)C(C)C)cc1OC (stereo not drawn) | 9.1% (active)
Cc1ccc(S(=O)(=O)/C=C/C#N)cc1 | 10.5% (active)
O=C(O)Cc1ccc(O)c(O)c1 | 52.8% (active)
NC(=O)c1ncn([C@@H]2O[C@H](CO)[C@@H](O)[C@H]2O)n1 | 6.1% (active)
Nn1nnc2ccccc21 | 21.7% (active)
CN(C)CCCN1c2ccccc2CCc2ccc(Cl)cc21 | -0.4% (inactive)
CC/C(=C(\c1ccccc1)c1ccc(OCCN(C)C)cc1)c1ccccc1 | -2.1% (inactive)
NCC(O)(CS(=O)(=O)O)c1ccc(Cl)cc1 (stereo not drawn) | -0.3% (inactive)
OCCN1CCN(CC/C=C2/c3ccccc3Sc3ccc(C(F)(F)F)cc32)CC1 | 3.4% (active)
Nc1ccc(CCNc2ncnc3c2ncn3C2OC(CO)C(O)C2O)cc1 (stereo not drawn) | 36.3% (active)
CCCCCCCC/C=C\CCCCCCCC(=O)NCCO | 0.4% (active)
O=C1NC(=O)/C(=C/c2ccc(-c3ccc(F)cc3O)o2)S1 | 0% (inactive)
O=C(O)C1CCCNC1 (stereo not drawn) | 13.4% (active)
CCOC(=O)C1=C[C@]2(CC)CCCN3CCc4c(n1c1ccccc41)[C@@H]32 | 8.5% (active)
Nc1ccc2c3c(cccc13)C(=O)NC2=O | 13.7% (active)
CCCCCCCCCCC(C)(C)C(=O)Nc1c(OC)cc(OC)cc1OC | 15.9% (active)
CC(O)C(O)[C@H]1CNc2nc(N)[nH]c(=O)c2N1 (stereo partly drawn) | -1.8% (inactive)
CC(C)C[C@H](NC(=O)C1OC1C(=O)O)C(=O)NCCCCN=C(N)N (stereo partly drawn) | -7.9% (inactive)
O=C(O)CCC(C(=O)O)N1C(=O)c2ccccc2C1=O (stereo not drawn) | -7.5% (inactive)

Compound | inhibition
[Li+] | 6.5% (active)
N=S(=O)([O-])Cc1noc2c1C=C[C+]=C2 | 9.3% (active)
CN1CCN(CCCN2c3ccccc3Sc3ccc(C(F)(F)F)cc32)CC1 | 97% (active)
c1ccc(-c2ccccn2)nc1 | 7.1% (active)
CO/N=C(\C(=O)N[C@@H]1C(=O)N2C(C(=O)O)=C(CSc3nc(=O)c(O)nn3C)CSC12)c1csc(N)n1 (stereo partly drawn) | 24.6% (active)
N[C@H]1CONC1=O | 3.7% (active)
O=C1c2c(O)cc(O)cc2OC(c2ccc(O)c(O)c2)C1O (stereo not drawn) | 65.2% (active)
COc1ccc2cc([C@H](C)C(=O)O)ccc2c1 | -13.9% (inactive)
COc1ccccc1N1CCN(CCCNc2cc(=O)n(C)c(=O)n2C)CC1 | 22% (active)
CC(N)=O | 37.1% (active)
NC(=O)c1cnccn1 | 6.1% (active)
Cn1c(=O)[nH]c2ncn(C)c2c1=O | -0.4% (inactive)
O=C(O)[C@H]1NCCC[C@H]1C(=O)O | -4.7% (inactive)
COc1cc2c(cc1OC)C1CC(=O)C(CC(C)C)CN1CC2 (stereo not drawn) | 6.3% (active)
CSc1ccc(C(=O)c2[nH]c(=O)[nH]c2C)cc1 | -9% (inactive)
CC(=O)[C@@]1(O)CC[C@H]2[C@@H]3CCC4=CC(=O)CC[C@]4(C)[C@H]3CC[C@@]21C | 0.7% (active)
CCOC(=O)C12CC1/C(=N/O)c1ccccc1O2 (stereo not drawn) | 11.7% (active)
OC[C@H]1O[C@@H](n2cnc3c(NC4CCCC4)ncnc32)C(O)[C@H]1O (stereo partly drawn) | 4% (active)
O=C(Nc1ccc([N+](=O)[O-])cc1Cl)c1cc(Cl)ccc1O | 11.3% (active)
CCCN1C[C@H](CSC)C[C@@H]2c3cccc4[nH]cc(c34)C[C@H]21 | 31% (active)
NC(=O)OCC(COC(N)=O)c1ccccc1 | 6.4% (active)
C[C@@H]1C(=O)NC2=Nc3cccc(Cl)c3CN21 | 3.4% (active)
NC(=S)c1ccc[n+]([C@@H]2O[C@@H](COP(=O)([O-])OP(=O)(O)OC[C@H]3O[C@@H](n4cnc5c(N)ncnc54)C(OP(=O)(O)O)[C@H]3O)C(O)C2O)c1 (stereo partly drawn) | 4.8% (active)

Compound | inhibition
CCCNC(=O)NS(=O)(=O)c1ccc(Cl)cc1 | 0.5% (active)
CCCCc1oc2ccccc2c1C(=O)c1cc(I)c(OCCN(CC)CC)c(I)c1 | 18% (active)
O=C1CC2(CCCC2)CC(=O)N1CCCCN1CCN(c2ncccn2)CC1 | -6.6% (inactive)
CCCC(C(=O)OCCN(CC)CC)(c1ccccc1)c1ccccc1 | 6.2% (active)
Cc1nc2c([nH]1)c(=O)n(C)c(=O)n2Cc1ccco1 | 10.1% (active)
Cc1[nH]c(=O)c(C#N)cc1-c1ccc2nccn2c1 | 1% (active)
CC1C(=O)N(C)C(=O)c2nc[nH]c21 (stereo not drawn) | 2.6% (active)
Oc1cc2c(c(Cl)c1O)CCNCC2c1ccccc1 (stereo not drawn) | 93.6% (active)
O=C(O)C1=CC(=C(c2ccc(O)c(C(=O)O)c2)c2ccc(O)c(C(=O)O)c2)C=CC1=O | 42.3% (active)
Cc1nc(N=NC2=[C+]C3=C(C=C([N+](=O)[O-])[C+]=C3S(=O)(=O)[O-])C(S(=O)(=O)[O-])=[C+]2)c(COP(=O)([O-])O)c(C=O)c1O | 53.8% (active)
Oc1ccc(-c2nc(-c3ccc(F)cc3)c(-c3ccncc3)[nH]2)cc1 | 97% (active)
N=C(N)c1ccccc1 | -0.4% (inactive)
CC(N)(Cc1ccc(O)cc1)C(=O)O (stereo not drawn) | 50.5% (active)
COCCOC(=O)C1=C(C)NC(C)=C(C(=O)OC(C)C)C1c1cccc([N+](=O)[O-])c1 (stereo not drawn) | 16.8% (active)
CNCCC(Oc1ccc(C(F)(F)F)cc1)c1ccccc1 (stereo not drawn) | -9.7% (inactive)
CC[C@H](NC(=O)c1c(C)c(-c2ccccc2)nc2ccccc12)c1ccccc1 | 9.3% (active)
CCCC(CCC)C(=O)O | 40.8% (active)
NC1CONC1=O (stereo not drawn) | 2.4% (active)
Brc1c(Br)c(Br)c2n[nH]nc2c1Br | 29.4% (active)
Nc1nc2ccc(OC(F)(F)F)cc2s1 | 7.2% (active)
CC(=O)Oc1cc(C(C)C)c(OCCN(C)C)cc1C | 0.5% (active)
CC(=O)N[C@H]1[C@H]([C@H](O)[C@H](O)CO)OC(C(=O)O)=C[C@@H]1O | 18.1% (active)
CC(C)NCC(O)COc1cccc2ccccc12 (stereo not drawn) | 10.3% (active)

Compound | inhibition
Clc1ccc2nsnc2c1NC1=NCCN1 | -10.4% (inactive)
O=C(c1ccccc1)c1ccc2n1CCC2C(=O)O (stereo not drawn) | 12.6% (active)
O=C(O)/C=C/c1ccc(O)c(O)c1 | 74.3% (active)
CN(C)C(N)=NCCC[C@H](N)C(=O)O | -1.4% (inactive)
N[C@@H](CCCC(=O)O)C(=O)O | 16.9% (active)
CCCN(CCC)C(=O)C(CCC(=O)O)NC(=O)c1ccccc1 (stereo not drawn) | 12% (active)
C#CCn1c(=O)c2c(ncn2C)n(C)c1=O | 4% (active)
CN1CCN(CC(=O)N2c3ccccc3C(=O)Nc3cccnc32)CC1 | -3.2% (inactive)
CN(C)CC[C@@H](c1ccc(Br)cc1)c1ccccn1 | -5.9% (inactive)
CCN(CC)CCNC(=O)c1cc(S(C)(=O)=O)ccc1OC | 0.6% (active)
O=C(O)COCCN1CCN(C(c2ccccc2)c2ccc(Cl)cc2)CC1 (stereo not drawn) | 6.6% (active)
Cc1ccccc1N1C(=O)c2cc(S(N)(=O)=O)c(Cl)cc2NC1C (stereo not drawn) | 9.2% (active)
O=c1[nH]c2cc(Cl)ccc2c(O)c1-c1ccc(Oc2ccccc2)cc1 | 8.7% (active)
COc1cccc(-c2cc(=O)c3ccccc3o2)c1N | 7.6% (active)
OCCN1CCN(CCCN2c3ccccc3Sc3ccc(C(F)(F)F)cc32)CC1 | 92.8% (active)
CC(C)NNC(=O)c1ccncc1 | 0.1% (active)
CCN(CC)CCn1c(=O)c(Cc2ccc(OC)cc2)nc2ccccc21 | 11.3% (active)
O=C(O)CCCCCCCC(=O)O | 11.4% (active)
S=C(S)N1CCCC1 | 86.2% (active)
C=C[C@H]1CN2CC[C@@H]1C[C@H]2[C@@H](O)c1ccnc2ccc(OC)cc12 | -2.4% (inactive)
NC/C=C\C(=O)O | 7.5% (active)
O=C(O)C1=CCCN(CCON=C(c2ccccc2)c2ccccc2)C1 | -7.5% (inactive)
Oc1ccc(/C=C/c2ccc(/C=C/c3ccc(O)cc3)c(Br)c2)cc1 | -1.9% (inactive)

Compound | inhibition
CC(=O)O[C@H]1C(=O)[C@@]2(C)C([C@H](OC(=O)c3ccccc3)[C@]3(O)C[C@H](OC(=O)[C@H](O)[C@@H](NC(=O)c4ccccc4)c4ccccc4)C(C)=C1C3(C)C)[C@]1(OC(C)=O)CO[C@@H]1C[C@@H]2O (stereo partly drawn) | -4.9% (inactive)
Cc1nc2ccccn2c(=O)c1CCN1CCC(C(=O)c2ccc(F)cc2)CC1 | 5.5% (active)
Cc1ccc2nc(CN(CCN(Cc3nc4ccc(C)cc4[nH]3)Cc3nc4ccc(C)cc4[nH]3)Cc3nc4ccc(C)cc4[nH]3)[nH]c2c1 | -0.7% (inactive)
O=C1O/C(=C/Br)CCC1c1cccc2ccccc12 (stereo not drawn) | -10.8% (inactive)
OC[C@H]1O[C@@H](n2cnc3c(NC4CCCCC4)ncnc32)[C@H](O)[C@@H]1O | 19.1% (active)
C[C@H](O)C(=O)C1=Nc2c(nc(N)[nH]c2=O)NC1 | 9.2% (active)
Fc1ccc(C(c2ccc(F)cc2)N2CCN(C/C=C/c3ccccc3)CC2)cc1 | 5.6% (active)
CC(=O)C(C)=O | 5.7% (active)
C[C@]12C[C@H](O)[C@H]3[C@@H](CCC4=CC(=O)CC[C@@]43C)[C@@H]1CC[C@@H]2C(=O)CO | 9.4% (active)
Nc1ccc(-c2ccc3ccccc3n2)cc1 | 54.7% (active)
CC(=O)c1ccc(S(=O)(=O)NC(=O)NC2CCCCC2)cc1 | -1.5% (inactive)
OC[C@H]1O[C@@H](n2cnc3cncnc32)[C@H](O)[C@@H]1O | 17% (active)
CC(=O)O[C@]1(C(C)=O)CC[C@H]2[C@@H]3C=C(Cl)C4=CC(=O)[C@@H]5C[C@@H]5[C@]4(C)[C@H]3CC[C@@]21C | -5.1% (inactive)
CCC(=O)c1ccc2c(c1)N(CCCN(C)C)c1ccccc1S2 | 96.5% (active)
CCC(=O)N1CCN(C(=O)c2ccccc2)CC1 | 3.1% (active)
O=c1[nH]cnc2[nH]ncc12 | 19.2% (active)
O=c1cc(N2CCOCC2)oc2c(-c3ccccc3)cccc12 | 4.6% (active)
CNc1ncnc2c1ncn2[C@@H]1O[C@H](CO)[C@H](O)C1O (stereo partly drawn) | 12% (active)
NCCc1cnc[nH]1 | 10.9% (active)
C[C@H](CS)C(=O)N1CCC[C@H]1C(=O)O | -8.3% (inactive)
CC(C)NCC(O)c1ccc(O)c(O)c1 (stereo not drawn) | 29% (active) and 11.6% (active)
